Test results from PubChem BioAssay AID624330 (Southern Research Specialized Biocontainment Screening …, 2012).
Hit rate of the full screen: of about 340,000 compounds, about 2,100 (0.62%) were called active.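 How the source made its calls: active means first-screen hits whose inhibition reached a set limit at any dose in the follow-up dose series; inconclusive means inhibition above the set first-screen limit but never retested; inactive means the rest.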 The list is a sample of the results. Potency and affinity values are given separately.

biological target: Rac GTPase-activating protein 1 (Homo sapiens) (UniProt Q9H0H5); experiment: blockers of MgcRacGAP-driven Rac1 GTP hydrolysis – biochemical, ADP Hunter fluorescence, primary and confirmatory, confirmation (AID 624330); conditions: MgcRacGAP-stimulated Rac1 GTP hydrolysis, at 30 µM, active compounds read high, GST-tagged Rac1 F28L mutant substrate;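 further: fluorescence reports GDP produced by GAP-driven GTP hydrolysis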
Sequence (Q9H0H5 whole entry, looked up): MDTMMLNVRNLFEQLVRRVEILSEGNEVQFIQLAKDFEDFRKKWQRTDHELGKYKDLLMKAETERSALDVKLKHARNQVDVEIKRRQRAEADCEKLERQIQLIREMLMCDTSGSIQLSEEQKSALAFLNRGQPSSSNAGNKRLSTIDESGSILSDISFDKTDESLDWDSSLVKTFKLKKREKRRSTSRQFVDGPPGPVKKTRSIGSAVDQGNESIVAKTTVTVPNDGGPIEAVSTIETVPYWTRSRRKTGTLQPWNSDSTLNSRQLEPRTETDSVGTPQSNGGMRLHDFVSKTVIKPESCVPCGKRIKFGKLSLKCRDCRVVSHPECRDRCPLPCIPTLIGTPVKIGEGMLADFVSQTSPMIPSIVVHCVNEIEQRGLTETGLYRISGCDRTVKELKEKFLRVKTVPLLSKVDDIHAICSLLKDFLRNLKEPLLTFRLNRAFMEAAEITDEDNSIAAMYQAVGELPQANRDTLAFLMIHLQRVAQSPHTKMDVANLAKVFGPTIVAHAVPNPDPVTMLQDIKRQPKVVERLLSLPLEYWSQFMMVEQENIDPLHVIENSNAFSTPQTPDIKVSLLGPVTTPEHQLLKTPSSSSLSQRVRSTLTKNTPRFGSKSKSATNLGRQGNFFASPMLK

inhibition, inactive:
CC(=O)c1cccc(S(=O)(=O)NC2CCCCCC2)c1 1.69%, COc1ccc(C(C(=O)NC2CCCCC2)N(Cc2ccco2)C(=O)c2ccccn2)c(OC)c1 (stereo not given) 10.7%, CCCN(CCC)C(=O)c1ccc2c(c1)S(=O)(=O)c1ccccc1C2=O 6.12%, NC(=S)Nc1ccc(S(=O)(=O)c2ccc(NC(N)=S)cc2)cc1 10.8%, CC1(C)C(=O)OC(c2c3ccccc3cc3ccccc23)C(C)(C)C1=O (stereo not given) 1.71%, CC(NS(=O)(=O)c1cccc(S(=O)(=O)c2ccccc2)c1)C(=O)O (stereo not given) -5.11%, CCOC(=O)N1CCN(C(=O)c2cccc(S(=O)(=O)Nc3ccc(F)cc3)c2)CC1 4.83%, CCOC(=O)C1CCN(c2c(N3CCCC(C(=O)OCC)C3)c(=O)c2=O)CC1 (stereo not given) 4.65%, CN(C)CCNC(=O)c1onc(CSc2nc3ccccc3[nH]2)c1C(=O)NCCN(C)C 17.3%, Brc1ccc(-c2ccc(/C=N/Nc3nc4ccccc4[nH]3)o2)cc1 3.17%, COCCNC(=O)/C(C#N)=C/c1ccc(C(=O)O)cc1 0.25%, COc1cccc(C(=O)N2CCn3c2nc2ccccc23)c1 8.54%, O=C(Nc1nnc(C2CCCCC2)s1)C1CC(=O)N(c2ccc(F)cc2)C1 (stereo not given) 3.31%, COc1ccc(NC(=O)CSc2ccc3ccccc3c2)cc1S(=O)(=O)N1CCCCC1 8.21%, COc1cccc2c(N/N=C/c3ccc(O)c(O)c3)cc(C)nc12 27.1%, Cc1ccc2nc(C)cc(N/N=C/c3cccc(O)c3)c2c1 14.1%, COc1cccc2c(N/N=C/c3ccccc3)cc(C)nc12 11%, COc1ccc(/C=N/Nc2cc(C)nc3ccccc23)cc1 14.7%, N#Cc1nc(COc2ccc(F)cc2)oc1N1CCC(Cc2ccccc2)CC1 0.56%, N#Cc1ccc(N/N=C/c2ccccc2)c([N+](=O)[O-])c1 2.61%, Cc1sc(NC(=O)c2ccc(F)cc2)c(CN2CCCCCC2)c1C 13.7%, CCn1c(CC(=O)Nc2ccc(Cl)c(Cl)c2)nnc1SCc1ccc(Cl)cc1 11.6%, Cc1sc2ncn(CC(=O)N3CCCCC3)c(=O)c2c1C 6.45%, O=C(Nc1ccncc1)C1CC(=O)N(c2ccccc2)C1 (stereo not given) 0.29%, CCN1C(=O)[C@H]2[C@@H](c3ccc(Cl)cc3)N3C(=O)CN(Cc4ccccc4)C(=O)[C@@]3(C)[C@H]2C1=O 5.83%
